Screens from PubChem.
Her2 expr inh: Her2 kinase expression inhibition. SKBR-3 HER2 protein level, AlphaScreen, 18-24 h; active compounds read low. HER2 level % of control, % at 10 µM. 0.69% of 65,000 active. AID 645;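 active means HER2 level under 5% of the carrier-only control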;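 further: 100% = DMSO carrier and 0% = 500 nM PU-H71 HSP90 inhibitor; lower value means stronger loss of Her2 protein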
FXIIa inh mix: blocks human factor XIIa in pooled compound mixtures | P00748 | purified FXIIa, fluorogenic substrate | inhibition, % at 5 µM | 0.2% of 62,000 active | AID 684;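 further: 0% = enzyme without compound and 100% = no enzyme blank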
Target sequence (P00748 20-372 limits assumed): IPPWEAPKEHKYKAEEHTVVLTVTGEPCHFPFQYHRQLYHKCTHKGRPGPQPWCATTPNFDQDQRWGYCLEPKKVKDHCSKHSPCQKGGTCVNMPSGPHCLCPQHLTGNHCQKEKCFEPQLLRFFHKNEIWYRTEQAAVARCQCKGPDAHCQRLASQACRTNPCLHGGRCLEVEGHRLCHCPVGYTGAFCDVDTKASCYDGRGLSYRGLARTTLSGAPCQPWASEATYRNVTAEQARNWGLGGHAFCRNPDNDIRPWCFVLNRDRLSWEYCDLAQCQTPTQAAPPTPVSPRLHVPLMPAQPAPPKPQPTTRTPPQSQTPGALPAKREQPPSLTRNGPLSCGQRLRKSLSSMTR
Target sequence (P00748 373-615 limits assumed): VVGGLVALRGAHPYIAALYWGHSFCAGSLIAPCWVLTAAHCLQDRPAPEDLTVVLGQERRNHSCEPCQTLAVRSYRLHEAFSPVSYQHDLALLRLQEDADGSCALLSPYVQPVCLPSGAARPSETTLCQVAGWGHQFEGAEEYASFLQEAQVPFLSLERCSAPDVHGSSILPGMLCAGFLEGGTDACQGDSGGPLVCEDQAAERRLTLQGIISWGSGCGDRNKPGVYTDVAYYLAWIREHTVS
JNK3 inh: inhibitors of human JNK3 kinase. P53779. purified JNK3 kinase activity, HTS. inhibition, % at 8 µM. 0.61% of 60,000 active. AID 746; in the data active means inhibition above about 17%;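 further: 0% = DMSO and 100% = reference inhibitor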
M1 antagonist: antagonists of rat M1 muscarinic receptor. P08482. CHO-M1 cells, Fluo-4 calcium, ACh EC80 antagonist mode; active compounds read low. B-score at 10 µM. 3.4% of 64,000 active. AID 628;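 active means calcium fluorescence response, raw or row-and-column corrected B-score, differing from the plate sample mean either way at a set confidence level, mostly lower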
M1 ag: M1 muscarinic receptor agonism; CHO-M1 cells, Fluo-4 calcium fluorescence, agonist mode; active compounds read high; B-score at 10 µM; 3% of 64,000 active; AID 626;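 active means fluorescence rise, raw or as B-score row- and column-corrected plate score, outside the 99.7% band of its plate's samples, either direction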
FXIa mix inh: blocks human factor XIa in pooled compound mixtures | 0.19% of 62,000 active | inhibition, % at 5 µM | purified FXIa, fluorogenic substrate | P03951;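 further: each value is inhibition by a whole ten-compound pool holding the compound; 0% = enzyme with no mixture and 100% = wells lacking enzyme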
Numbers without * were called inactive. Most compounds without a hit are left out; they make up all but 6.9% or so of the library. Unless noted, no stated cut-off is given here; in the data, active means inhibition above about 20% (passing the limit was not always enough); inactive means the rest.

What do the screens show for `CCOC(=O)N1CCc2c(sc(NC(=O)c3ccc(Cl)s3)c2C(N)=O)C1`?
Her2 expr inh: 57.8; FXIIa inh mix: -0.5; JNK3 inh: 8.4; M1 antagonist: -0.042; M1 ag: 5.26*; FXIa mix inh: 12.6

How did Cc1cccc(Cn2c(SCCN3CCCCC3)nc3c2c(=O)[nH]c(=O)n3C)c1 do in these assays?
Her2 expr inh: 101.7; FXIIa inh mix: 2.0; JNK3 inh: -1.7; M1 antagonist: -3.58*; M1 ag: -0.0356; FXIa mix inh: 4.0

What do the screens show for `CCOCCCN1CC(C(=O)NCCc2ccccc2)CC1=O` (stereo not given)?
Her2 expr inh: 101.6; FXIIa inh mix: -14.5; JNK3 inh: -4.4; M1 antagonist: 2.2*; M1 ag: 0.292; FXIa mix inh: 6.7

How did Cc1ccccc1-c1n[nH]c(=S)o1 do in these assays?
Her2 expr inh: 131.2; FXIIa inh mix: -2.6; JNK3 inh: 27.3*; M1 antagonist: 0.215; M1 ag: -0.063; FXIa mix inh: 6.8

What do the screens show for `O=S(=O)(c1cccc(-c2nnc(SCc3ccc(Cl)cc3)o2)c1)N1CCCCC1`?
Her2 expr inh: 132.8; FXIIa inh mix: 3.5; JNK3 inh: 1.0; M1 antagonist: -0.238; M1 ag: 1; FXIa mix inh: 4.4

How did O=C(COc1ccc(Cl)cc1)OCC(=O)N1CCCC1 do in these assays?
FXIIa inh mix: 1.7; M1 antagonist: -0.192; M1 ag: -0.0353; FXIa mix inh: 7.3

Results for O=C(O)CCCNc1cc(N2CCC3(CC2)OCCO3)c2noc3c2c1C(=O)c1ccccc1-3 ?
Her2 expr inh: 89.0; FXIIa inh mix: 1.7; JNK3 inh: 8.3; M1 antagonist: 0.416; M1 ag: 6.19*; FXIa mix inh: 4.3

Results for CCCCCCC1C(C#N)=C(N)OC2=C1C(=O)CC(C)(C)C2 (stereo not given) ?
Her2 expr inh: 55.5; FXIIa inh mix: 4.5; JNK3 inh: -6.3; M1 antagonist: 0.596; M1 ag: 3.87; FXIa mix inh: 5.7

Results for Cc1c(C#N)c(N)c(C(=O)c2ccccc2)n1Cc1ccccc1 ?
Her2 expr inh: -32.3*; FXIIa inh mix: 0.3; M1 antagonist: 0.262; M1 ag: -0.000648; FXIa mix inh: 1.3

How did Cc1ccc(-c2noc(CCC(=O)NCCN3CCc4ccccc4C3)n2)cc1 do in these assays?
Her2 expr inh: 106.6; FXIIa inh mix: 5.6; JNK3 inh: 4.5; M1 antagonist: -1.25; M1 ag: -0.896; FXIa mix inh: -2.0

Results for CC1CCCN(C(=O)Cn2c(-c3nonc3N)nc3ccccc32)C1 (stereo not given) ?
Her2 expr inh: -23.7*; FXIIa inh mix: 3.1; JNK3 inh: -1.1; M1 antagonist: -0.214; M1 ag: -0.222; FXIa mix inh: 8.8

Results for COc1ccc(-n2nnc3c(SCC(=O)Nc4ccc5c(c4)OCCO5)ncnc32)cc1 ?
Her2 expr inh: -7.2*; FXIIa inh mix: 9.6; JNK3 inh: 1.2; M1 antagonist: 0.198; M1 ag: 0.00882; FXIa mix inh: 5.3

Results for O=C(c1ccco1)N1CCN(c2ncnc3c2[nH]c2ccc(Br)cc23)CC1 ?
Her2 expr inh: 50.6; FXIIa inh mix: 0.6; JNK3 inh: 1.5; M1 antagonist: -1.56; M1 ag: 1.03; FXIa mix inh: 8.6

What do the screens show for `CC(=O)Oc1c(S(=O)(=O)c2ccc(C)cc2)c(C)nn1C(C)(C)C`?
Her2 expr inh: 75.1; FXIIa inh mix: -18.2; JNK3 inh: 0.1; M1 antagonist: 2.29*; M1 ag: 3.47; FXIa mix inh: 3.6

What do the screens show for `COc1ccc(Cn2nnnc2C(c2ccccc2Cl)N2CCN(C3CCCC3)CC2)cc1` (stereo not given)?
Her2 expr inh: 113.2; FXIIa inh mix: 2.9; JNK3 inh: 1.9; M1 antagonist: -1.97; M1 ag: -1.37; FXIa mix inh: -0.4

What do the screens show for `COc1ccc(OC)c(NC(=O)C2CCN(c3cc(-c4ccccc4)nc4ncnn34)CC2)c1`?
Her2 expr inh: 113.7; FXIIa inh mix: 0.6; M1 antagonist: 0.324; M1 ag: 0.42; FXIa mix inh: 7.6

Results for COCCN1C(=O)C(=O)/C(=C(/O)c2ccc(OCC(C)C)cc2)C1c1cccnc1 (stereo not given) ?
Her2 expr inh: 95.6; FXIIa inh mix: 6.4; JNK3 inh: -0.3; M1 antagonist: -0.282; M1 ag: 0.266; FXIa mix inh: 3.4

Results for Oc1ccc(C=Nc2ccc3ncccc3c2)c(O)c1 ?
Her2 expr inh: 109.2; JNK3 inh: -9.9; M1 antagonist: -0.141; M1 ag: -0.0101

Results for Cc1[nH]c(=O)[nH]c(=O)c1CSc1nnc([C@@H](NC(=O)OC(C)(C)C)C(C)C)o1 ?
Her2 expr inh: 109.0; FXIIa inh mix: -19.5; JNK3 inh: 5.8; M1 antagonist: 1.16; M1 ag: -0.214; FXIa mix inh: 2.1

How did CCCc1[nH][nH]c(=O)c1C(c1ccccc1)C(C#N)C#N (stereo not given) do in these assays?
Her2 expr inh: 124.1; FXIIa inh mix: 10.9; M1 antagonist: 1.22*; M1 ag: 0.0239; FXIa mix inh: 7.5

Results for Cc1csc(C(C#N)C(=O)c2cc3ccccc3o2)n1 (stereo not given) ?
Her2 expr inh: 106.0; FXIIa inh mix: 5.7; M1 antagonist: -1.65; M1 ag: -0.745; FXIa mix inh: -5.1

How did CCN1C(=C2C(=O)c3ccccc3C2=O)C=Cc2ccccc21 do in these assays?
FXIIa inh mix: 5.3; M1 antagonist: 0.144; M1 ag: 0.0521; FXIa mix inh: 11.6

How did CCN(CC)c1ccc(NC(=O)CN2C(=O)CSc3ncccc32)c(C)c1 do in these assays?
Her2 expr inh: 101.1; FXIIa inh mix: 0.3; JNK3 inh: 0.3; M1 antagonist: -0.0119; M1 ag: -1.73; FXIa mix inh: 22.9*

What do the screens show for `Cc1sc2c(c1C)c(=O)n(-c1ccccc1)c1nnc(C)n21`?
Her2 expr inh: 112.6; FXIIa inh mix: 8.9; JNK3 inh: 2.5; M1 antagonist: 0.0369; M1 ag: 0.201; FXIa mix inh: 3.2

What do the screens show for `O=C(CN1CCN(Cc2ccc(Cl)cc2)C1=O)NCCN1CCCC1`?
Her2 expr inh: 122.1; FXIIa inh mix: 4.9; JNK3 inh: -4.2; M1 antagonist: 0.459; M1 ag: -0.0034; FXIa mix inh: 7.9

What do the screens show for `Cc1ccc2cc(CCNC(=O)c3ccc(Br)o3)c(=O)[nH]c2c1`?
Her2 expr inh: 84.1; FXIIa inh mix: 2.3; JNK3 inh: 4.7; M1 antagonist: -0.912; M1 ag: 0.0174; FXIa mix inh: -0.9

How did Cc1ccc2oc(=O)c3cnn(CC(=O)N4CCCc5ccccc54)c3c2c1 do in these assays?
Her2 expr inh: 70.6; FXIIa inh mix: 4.2; JNK3 inh: 5.3; M1 antagonist: 2.1*; M1 ag: -0.0176; FXIa mix inh: 2.5

Results for CC(=O)N(Cc1ccco1)C1(C(=O)NC2CCCCC2)CCCCC1 ?
Her2 expr inh: 135.1; FXIIa inh mix: -14.3; M1 antagonist: 2.07*; M1 ag: 0; FXIa mix inh: 3.0

What do the screens show for `CCNc1nc2c(c(=O)n(C)c(=O)n2C)n1Cc1ccc(Cl)cc1`?
Her2 expr inh: 95.9; FXIIa inh mix: -1.6; JNK3 inh: 4.3; M1 antagonist: -0.715; M1 ag: 2.56*; FXIa mix inh: 2.1

How did CC(=NCCCn1ccnc1)C1=C(O)c2ccccc2C1=O do in these assays?
Her2 expr inh: 115.7; FXIIa inh mix: -19.4; JNK3 inh: 29.2*; M1 antagonist: 0.00708; M1 ag: -1.55; FXIa mix inh: 0.7
